Experimental data: ChEMBL document CHEMBL3433997, “St. Jude Leishmania screening dataset” (2016)

Legend:
Format in all cases: functional
[1] = biological target: Solute carrier family 2, facilitated glucose transporter member 1 (Homo sapiens) (UniProt P11166); experiment: ST_JUDE_LEISH: Cytotoxicity at 2uM final concentration against transgenic Leishmania Mexicana promastigotes LmGLUT1 that are glucose transport deficient and complemented with the human glucose transporter GLUT1. Activity is measured by DNA content using SYBR green in vitro
[2] = biological target: Hexose transporter 1 (Plasmodium falciparum) (UniProt O97467); experiment: ST_JUDE_LEISH: Cytotoxicity at 2uM final concentration against transgenic Leishmania Mexicana promastigotes LmPfHT that are glucose transport deficient and complemented with the Plasmodium falciparum hexose transporter. Activity is measured by DNA content using SYBR green in vitro
[3] = biological target: Glucose transporter (Leishmania mexicana) (UniProt O61059); experiment: ST_JUDE_LEISH: Cytotoxicity at 2uM final concentration against transgenic Leishmania Mexicana promastigotes LmGT2 that are glucose transport deficient and complemented with the L. Mexicana glucose transporter 2. Activity is measured by DNA content using SYBR green in vitro

Chain of Solute carrier family 2, facilitated glucose transporter member 1 (Homo sapiens) (P11166 whole entry): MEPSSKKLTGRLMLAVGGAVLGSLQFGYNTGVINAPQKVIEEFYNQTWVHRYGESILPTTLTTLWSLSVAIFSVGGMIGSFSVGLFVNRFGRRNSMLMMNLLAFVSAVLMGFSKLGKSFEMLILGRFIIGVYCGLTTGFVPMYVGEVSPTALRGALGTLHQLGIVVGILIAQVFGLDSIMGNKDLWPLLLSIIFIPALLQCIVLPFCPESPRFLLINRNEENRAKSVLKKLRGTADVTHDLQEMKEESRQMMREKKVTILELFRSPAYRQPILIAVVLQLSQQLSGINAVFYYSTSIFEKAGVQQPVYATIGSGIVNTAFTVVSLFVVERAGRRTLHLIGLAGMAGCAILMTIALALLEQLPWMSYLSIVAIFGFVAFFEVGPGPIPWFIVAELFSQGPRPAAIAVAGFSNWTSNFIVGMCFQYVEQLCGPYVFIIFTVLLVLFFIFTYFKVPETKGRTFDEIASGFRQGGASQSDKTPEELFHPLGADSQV

SMILES	inhibition [1]	inhibition [2]	inhibition [3]
O=C(Cn1cnc2c(nnn2Cc2ccccc2F)c1=O)Nc1ccc2c(c1)OCCO2	1.31%	0.66%	-0.43%
CCCCCCCc1c(C)nc2c(OC)cccc2c1O	5.31%	8.11%	-0.9%
CCC(CC)n1c(C)cc2c3c(N)nc(N)nc3ccc21	89.4%	90%	70.8%
O=C(CCC1CCCC1)N(Cc1ccc(-c2ccc(CNCCc3ccccn3)cc2)cc1)CC1CCCCN1 (centres undefined)	15.2%	4.22%	1.88%
COCCn1c(Sc2ncnc3sccc23)nc2ccccc21	0.98%	2.13%	1.8%
COc1ccc2nccc([C@@H](O)CN3CCC(NCc4nc5c(OCc6ccccc6)cccc5[nH]4)CC3)c2c1	4.97%	3.37%	4.99%
Clc1cnc2ccc3c(c2c1CCN1CCC(NCc2cc4c(cn2)OCCO4)CC1)OCCO3	27.3%	42.2%	14.9%
Cc1cc2ncn(-c3nccc(NCc4cccnc4)n3)c2cc1C	4.32%	4.68%	2.17%
CN1CCN(c2ccnc3ccc(NC(=O)Nc4ccc5c(c4)CCCC5=O)cc23)CC1	0.37%	1.11%	1.66%
CN1CCN(CC(=O)Nc2ccc(-c3ccc(-c4nc5cc(C(F)(F)F)ccc5[nH]4)cc3)cc2)CC1	2.58%	0.64%	1.55%
O=C(NCc1ccc(C(=O)N2CCC(N3CCCCC3)CC2)cc1)c1cc(-c2cccc(C(F)(F)F)c2)ccc1O	7.73%	6.4%	7.14%
CCCc1cc(OC)c(CC2c3cccc(O)c3CCN2C)cc1OC (centres undefined)	0.68%	0.4%	-0.12%
O=C(NCCc1ccccc1)[C@H](Cc1ccccc1)Nc1ccnc(NCC2CCCCC2)n1	-0.55%	2.47%	0.61%
Cc1cccc(CNc2ncc(C)c(NCCC(=O)Nc3ccccc3)n2)c1	15.3%	12.7%	6.61%
CCC[C@@H]([C@@H](CC1CCCCC1)C(=O)N[C@@H](CCCCNS(C)(=O)=O)C(=O)Nc1nccs1)N(O)C=O	1.61%	3.98%	-0.28%
O=C(C=Cc1cccs1)N(CCCn1ccnc1)c1nc2ccc(F)cc2s1	4.66%	4.09%	2.51%
Cc1c(O)cccc1Nc1ccnc2ccc(C(F)(F)F)cc12	-0.14%	0.25%	-1.33%
O=C(NC1CCN(Cc2ccc3c(c2)OCCO3)CC1)c1ccc(-c2cccc(C(F)(F)F)c2)s1	3.14%	1.52%	2.57%
CC(C)(CNC(=O)C1CCN(Cc2ccc(Cl)cc2)CC1)c1nc(-c2ccc(Cl)c(O)c2)c(-c2ccncc2)[nH]1	6.62%	6.8%	9.13%
COc1ccc2nccc(N3CCN(CCNCc4ccc5c(n4)NC(=O)CS5)CC3)c2n1	0.43%	1.14%	0.07%
COc1ccc(CNCc2ccc(-c3cccc(-c4nc5cccc(C)c5[nH]4)c3)cc2)cc1	2.87%	1.37%	0.41%
Cc1[nH]c(C)c(-c2ccc(OCCOc3ccc(C(F)(F)F)cn3)cc2)c(=O)c1Br	-0.58%	1.5%	-1.93%
O=C(Nc1ccc(OC2CCN(Cc3ccc(F)cc3)CC2)c(Cl)c1)c1cccs1	2.99%	0.38%	8.58%
CC(C)CNC(=O)c1cncc(-c2ccc(CN3CCC(N4CCCC4)CC3)cc2)c1	1.79%	1.64%	2.41%
CC(=O)Nc1cccc(-c2cnc(N)c3cc(-c4ccc5c(c4)OCO5)ccc23)c1	7.5%	7.74%	5.76%

SMILES	inhibition [1]	inhibition [2]	inhibition [3]
CCn1c(-c2nonc2N)nc2c(-c3cccc(NC(=O)Nc4ccc(Cl)cc4)c3)ncc(OCCCN)c21	1.03%	0.62%	1.46%
Cc1cc([N+](=O)[O-])ccc1N1CCN(CCCCNC(=O)c2ccc(NC(=O)c3ccc(Cl)cc3)cc2)CC1	4.75%	4.19%	4.35%
Cc1cc(=NN=Cc2cccc(F)c2)c2cccc(C)c2[nH]1	2.24%	3.31%	0.78%
COc1ccc(Cc2cnc3nc(N)nc(N)c3c2C)cc1	39.5%	49.3%	41.3%
Cn1c(NC(=O)C2CCCN(C(=O)c3ccc(O)c(-c4ccc(Cl)c(Cl)c4)c3)C2)nc2ccccc21 (centres undefined)	0.08%	-0.09%	-7.08%
CCCNC(=O)c1ccnc(-c2ccc(CNC3Cc4ccccc4C3)cc2)c1	1.45%	1.35%	-0.22%
Cc1c(-c2ccc3c(c2)C(NCCCN2CCCCC2)CC3)cnc(N)c1C (centres undefined)	0.7%	0.89%	2.57%
CN1CCCC(CN2CCN(Cc3ccc(-c4cccc(-c5nc6cc(F)ccc6[nH]5)c4)cc3)CC2)C1 (centres undefined)	-0.56%	1.31%	2.3%
CN1CCC(c2c[nH]c3ccc(NC(=O)Nc4ccc(-c5ccncc5)cc4Cl)cc23)CC1	1.45%	1.38%	2.14%
COc1cc(NC(=O)c2ccc(-c3ccc(C(C)=O)cc3)s2)ccc1OCCN1CCCC1	0.3%	-0.14%	1.4%
O=C(Nc1ccc(S(=O)(=O)N2CCOCC2)cc1)c1cc(-c2cc(Cl)ccc2O)n[nH]1	0.98%	0.88%	0.85%
Cc1cc(NC(=O)NCCN2CCC(NC(=O)c3ccc(F)cc3)CC2)c2ccccc2n1	-0.27%	-0.3%	-3.5%
COc1ccccc1CNC(=O)c1cc(OC)c(OC)cc1NC(=O)c1cccs1	10.5%	6%	4.4%
Cc1ccc2c(N/N=C/c3cccc([N+](=O)[O-])c3)cc(C)nc2c1	8.19%	4.7%	3.94%
Cc1ccc(Cc2cccc3nc(N)nc(N)c23)cc1	1.2%	0.71%	-0.6%
N=C1C=C(N)C(=O)c2ccccc21	89%	100%	94.2%
CO/C(=C\C=C\c1cc2cc(Cl)c(Cl)cc2[nH]1)C(=O)NC1CCN(CCCc2ccccc2)CC1	0.89%	1.14%	2.46%
CCn1c(Sc2ccc(C#N)c([N+](=O)[O-])c2)nnc1-c1ccc(OC)cc1	2.25%	4.95%	2.61%
Cc1cc(F)ccc1[C@H]1CNCCN1C(=O)N(C)C(C)(C)c1cc(C(F)(F)F)cc(C(F)(F)F)c1	-0.57%	-1.23%	-1.4%
CC[C@H](C)CNC(=O)c1cncc(-c2ccc(CNC3Cc4ccccc4C3)cc2)c1	6.08%	6.72%	5.96%
Cc1cccc(C(=O)Nc2ccnc(N3CCC(N(C)Cc4ccc(C#N)cc4)CC3)c2)c1	3.54%	2.52%	3.1%
COC(=O)c1ccc(CCCNCC(O)c2cccc(C(F)(F)F)c2)cc1 (centres undefined)	2.51%	3.05%	6.4%
CCC1(c2ccccc2)N=C(N)N(CCCc2ccccc2)C1=O (centres undefined)	2.53%	1.89%	0.85%
COc1cc2c(cc1S(=O)(=O)c1ccc(COc3ccc(C(F)(F)F)cc3)cc1)CNCC2	-1.59%	-0.71%	-1.92%
Cc1ccnc(NC(=O)c2cc(-c3cccc([N+](=O)[O-])c3)nc3onc(C)c23)c1	6.8%	7.59%	4.35%

SMILES	inhibition [1]	inhibition [2]	inhibition [3]
CCCC1N=C(N)N=C(N)N1c1ccc(C)cc1 (centres undefined)	4.06%	2.51%	2.47%
C[C@H](Cc1ccc(S(=O)(=O)c2ccc(C[C@@H](C)NC[C@H](O)c3cccc(Cl)c3)cc2)cc1)NC[C@H](O)c1cccc(Cl)c1	2.7%	4%	2.18%
N=C(N)NN=Cc1ccccc1OCc1ccccc1Cl	-0.49%	2.44%	0.38%
Cc1cccc(Nc2nccc(Nc3cccc(C(=O)NCCN4CCOCC4)c3)n2)c1	2.19%	1.2%	1.44%
O=C(Nc1cccc(-c2nn3ccccc3c2-c2ccnc(Nc3cccc(F)c3)n2)c1)c1c(F)ccc(F)c1F	6.01%	9.13%	5.56%
Cc1cccc2nc(-c3ccc(-c4cccc(NC(=O)C(=O)c5cccn5C)c4)cc3)[nH]c12	4.58%	2.19%	2.29%
Oc1ccccc1CNC1CCCCC1NCc1ccccc1O (centres undefined)	7.77%	9.96%	4.48%
CNC(=O)/C=C/c1cc(NC(=O)Nc2ccnc3c(Br)cccc23)ccc1OC	3.51%	2.22%	0.98%
O=C(Nc1ccc(Cl)c(Cl)c1)N1CCc2ccc(OCCCN3CCCCC3)cc2CC1	17.5%	16.2%	20.3%
Cc1cc(N)ncc1-c1ccc(NC(=O)Nc2cc(C(F)(F)F)ccc2F)cc1	2.41%	2.25%	1.43%
CCN(CC)CCN(Cc1ccc(-c2ccc(C(F)(F)F)cc2)cc1)C(=O)Cn1cc(Cc2cnn(C)c2)c(=O)nc1/C=C/c1cccc(F)c1F	3.81%	4.43%	2.54%
CNS(=O)(=O)Cc1ccc(Nc2nccc(Nc3cccc4c3cnn4C(=O)Nc3ccccc3)n2)cc1	4.38%	3.98%	3.72%
CCCNCc1ccc(-c2ccc(CN(CCOC)C(=O)c3cccc(C#N)c3)cc2)nc1	1.66%	1.45%	3.74%
CNC(=O)c1cnc(Nc2ccc(N3CCOCC3)cc2)nc1Nc1cccc(OC)c1	-0.53%	-1.08%	-2.23%
CC1CN(Cc2ccc(-c3ccc(-c4nc5cc(F)ccc5[nH]4)s3)cc2)CC(C)O1 (centres undefined)	5.96%	4.68%	3.99%
CCCCCC(C)C(C)c1cc(O)c2c(c1)OC(C)(C)CC2(O)c1ccnn1C (centres undefined)	3.29%	3.23%	3.24%
Cc1cc(N(C)CCCN2CCCCC2)nc(Nc2ccc(Cl)cc2)n1	0.51%	2.38%	2.88%
CN(C)c1ccc(CN2CCC(CNC(=O)c3cc(-c4cccc(F)c4)cs3)C2)cc1 (centres undefined)	-1.95%	-1.31%	-9.42%
O=C(Nc1ccc([N+](=O)[O-])cc1)c1nn(-c2ccccc2)cc1/N=C/c1cccc(O)c1	-0.62%	-1.47%	-1.45%
COc1ccccc1CNC(=O)CCn1c(=O)[nH]c2ccsc2c1=O	2.58%	3.17%	1.36%
O=C1CCCN1CCCNCc1ccc(-c2cccc(-c3nc4ccccc4[nH]3)c2)cc1	4.17%	3.74%	4.94%
Cc1cc(N2CCCC2)nc(Nc2ccc(NC(=O)C(C)C)cc2)n1	5.62%	2.73%	-6.48%
CCc1c(CCNCCCCCCNCCc2ccc(OC)c(OC)c2CC)ccc(OC)c1OC	8.52%	7.29%	6.3%
